# Data reported in article PMC9911399, “Two distinct binding modes provide the RNA-binding protein RbFox with extraordinary sequence specificity”.
# Positions count from the first letter of the chain named. Over roughly 16,000 sequences, “ka relative to ugcaugu” has its median near 0.096; the highest 2% begin near 0.35. For the sample, the highest values were picked, then their nearest neighbours and some sequences at random.
# T1: RBFOX1 RRM RbFoxmut (Fox-RRM*) (Homo sapiens, UniProt Q9NWB1 109-208, R118D;E147R;N151S;E152T)
# T1 sequence: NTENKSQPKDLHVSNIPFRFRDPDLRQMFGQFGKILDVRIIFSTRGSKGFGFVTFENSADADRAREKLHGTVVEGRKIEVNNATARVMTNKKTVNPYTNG
# B1: ACUUAUG (DNA:RNA)
# RNA: GGGAGACCGGAAUUCAGAUUGUCCACUUAUGUUAAAUCCCGUCGUAGCCACCA
# DNA 1: CAATCTGAATTCCGGTCTCCC
# DNA 2: TGGTGGCTACGACGGGATT
# B2: UCCAUGA (DNA:RNA)
# RNA: B1 RNA with A25U, U27C, U28A, A29U, U30G, G31A
# DNA 1: CAATCTGAATTCCGGTCTCCC
# DNA 2: TGGTGGCTACGACGGGATT
# B3: GGAGUCA (DNA:RNA)
# RNA: GGGAGACCGGAAUUCAGAUUGUCCGGAGUCAUUAAAUCCCGUCGUAGCCACCA
# DNA 1: CAATCTGAATTCCGGTCTCCC
# DNA 2: TGGTGGCTACGACGGGATT
# B4: CCAACAG (DNA:RNA)
# RNA: B1 RNA with A25C, U27A, U28A, A29C, U30A
# DNA 1: CAATCTGAATTCCGGTCTCCC
# DNA 2: TGGTGGCTACGACGGGATT
# B5: ACGGAGA (DNA:RNA)
# RNA: B1 RNA with U27G, U28G, U30G, G31A
# DNA 1: CAATCTGAATTCCGGTCTCCC
# DNA 2: TGGTGGCTACGACGGGATT
# B6: GAUCACA (DNA:RNA)
# RNA: B3 RNA with G26A, A27U, G28C, U29A
# DNA 1: CAATCTGAATTCCGGTCTCCC
# DNA 2: TGGTGGCTACGACGGGATT
# B7: GAUCCGG (DNA:RNA)
# RNA: B1 RNA with A25G, C26A, U28C, A29C, U30G
# DNA 1: CAATCTGAATTCCGGTCTCCC
# DNA 2: TGGTGGCTACGACGGGATT
# B8: CUUCGGA (DNA:RNA)
# RNA: B1 RNA with A25C, C26U, U28C, A29G, U30G, G31A
# DNA 1: CAATCTGAATTCCGGTCTCCC
# DNA 2: TGGTGGCTACGACGGGATT
# B9: AUGUGUU (DNA:RNA)
# RNA: B1 RNA with C26U, U27G, A29G, G31U
# DNA 1: CAATCTGAATTCCGGTCTCCC
# DNA 2: TGGTGGCTACGACGGGATT
# B10: AUGUGCC (DNA:RNA)
# RNA: B1 RNA with C26U, U27G, A29G, U30C, G31C
# DNA 1: CAATCTGAATTCCGGTCTCCC
# DNA 2: TGGTGGCTACGACGGGATT
# B11: AUGUGUG (DNA:RNA)
# RNA: B1 RNA with C26U, U27G, A29G
# DNA 1: CAATCTGAATTCCGGTCTCCC
# DNA 2: TGGTGGCTACGACGGGATT
# B12: AUGUGUC (DNA:RNA)
# RNA: B1 RNA with C26U, U27G, A29G, G31C
# DNA 1: CAATCTGAATTCCGGTCTCCC
# DNA 2: TGGTGGCTACGACGGGATT
# B13: AUGUGCG (DNA:RNA)
# RNA: B1 RNA with C26U, U27G, A29G, U30C
# DNA 1: CAATCTGAATTCCGGTCTCCC
# DNA 2: TGGTGGCTACGACGGGATT
# B14: AUGUCCC (DNA:RNA)
# RNA: B1 RNA with C26U, U27G, A29C, U30C, G31C
# DNA 1: CAATCTGAATTCCGGTCTCCC
# DNA 2: TGGTGGCTACGACGGGATT
# Target: T1, RBFOX1 RRM RbFoxmut (Fox-RRM*)
# Assay: EMSA; HiTS-Eq, 1 nM pool, 10 min; buffer printed only for the single-RNA assays: 10 mM Tris pH 7.5, 150 mM NaCl, 3.4 mM EDTA, 0.001% NP-40, 30 C
# Conditions: tags: His6 N-terminal (pET28a); label: 5' 32P
# How it was run: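 Purified wild-type or mutant RbFox RRM at increasing concentrations was equilibrated with 1 nM of 5′-radiolabelled RNA carrying 7 randomized nucleotides for 10 min in 50 µL. Unbound RNA was separated by 8% native PAGE and sequenced. Relative association constants came from read-count changes of each RNA species compared with the control reaction, normalised to the cognate motif.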
row,Binder,binding signal
1,B1,0.125 KA relative to UGCAUGU
2,B2,0.11 KA relative to UGCAUGU
3,B3,0.0995 KA relative to UGCAUGU
4,B4,0.108 KA relative to UGCAUGU
5,B5,0.0992 KA relative to UGCAUGU
6,B6,0.0738 KA relative to UGCAUGU
7,B7,0.06 KA relative to UGCAUGU
8,B8,0.0749 KA relative to UGCAUGU
9,B9,0.174 KA relative to UGCAUGU
10,B10,0.372 KA relative to UGCAUGU
11,B11,0.443 KA relative to UGCAUGU
12,B12,0.289 KA relative to UGCAUGU
13,B13,0.231 KA relative to UGCAUGU
14,B14,0.0715 KA relative to UGCAUGU
